Assay outcomes (PubChem)
Rows were chosen to be rich in hits. Some 15% of all compounds tested hit in one or more screens of this group.
Pf growth 96h – inhibits malaria parasite growth, 96 h | AID 504834 | P. falciparum luciferase reporter growth, 96 h | 320,000 compounds, 6.9% hits | Potency, µM (highest dose often 28.7 µM), for the others: top-dose activity change, negative = inhibition, hits mostly inhibitors; note: potency is the fitted concentration of half-maximal effect; % is set by controls: 0 for no effect and ±100 for the full control effect
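Two-generation exposure (96 h) targets delayed-death phenotype. Reporter parasites carrying integrated firefly luciferase, in red cells at 2% hematocrit and 0.05% parasitemia final, kept at 37 C, 5% CO2; luminescence loss indicates inhibition.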
Sm TGR block – S. mansoni TGR enzyme inhibition | 360,000 compounds, 3% hits | purified TGR, DTNB reduction, TNB absorbance 405 nm | AID 485364 | Potency, µM (titrated, usually from 114 µM), for inactives: at the top dose activity change, negative = inhibition, hits mostly inhibitors; note: potency is the fitted concentration of half-maximal effect; % is set by controls: 0 for no effect and ±100 for the full control effect; nearly all actives have a fitted effect of over 60% in size
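Kinetic colorimetric format: TGR-catalysed, NADPH-driven DTNB reduction monitored via TNB absorbance. Enzyme dispensed at 20 nM; compound exposure 15 min at room temperature before reaction start.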
Pf growth 48h – inhibits P. falciparum growth in the first generation, 48 h | P. falciparum luciferase growth in erythrocytes, 48 h | Potency, µM (titrated, usually from 28.7 µM), for the others: at the highest dose activity change, negative = inhibition, most hits filed as inhibitors | 310,000 compounds, 5.9% hits | AID 504832; note: potency is the fitted concentration of half-maximal effect; % is set by controls: 0 for no effect and ±100 for the full control effect
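Compounds are pin-transferred into medium, infected erythrocytes (2% hematocrit, 0.1% parasitemia final) are added, and plates sit one parasite generation at 37 C in 5% CO2. Detection reagent is then added and luminescence measured.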
HCMV inh – inhibitors of human cytomegalovirus | HFF cells, HCMV-luciferase reporter, 72 h; active compounds read low | activity change, negative = inhibition, % at 57.5 µM | 410,000 compounds, 4.5% hits; in the data active = activity change below about -60%; inconclusive = no clear call, values can overlap the other calls; inactive = above about -39%; note: % is set by controls: 0 for no effect and ±100 for the full control effect
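Compounds were evaluated in HFFs infected with an HCMV luciferase reporter virus (MOI 1 PFU/cell). Luciferase in lysates collected 72 h post infection served as the replication measure.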
HCV inh – inhibitors of hepatitis C virus infection; Huh7.5.1 HCVcc-Cre infection, luciferase reporter, 44 h; Potency, µM (top dose mostly 41.8 µM), for inactives: top-dose activity change, negative = inhibition, actives largely listed as inhibitors; 340,000 compounds, 3.4% hits; AID 651820; note: potency is the fitted concentration of half-maximal effect; % is set by controls: 0 for no effect and ±100 for the full control effect
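Infectious HCVcc-Cre (~0.5 moi) was added to cells just after compound, with cells seeded 4 h earlier at 1,000 per well. Luciferase activity after 44 h culture reported infection; substrate was incubated 15 min at room temperature before reading.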
SARS PLpro yeast – SARS-CoV PLP inhibition in yeast; Potency, µM (top dose mostly 32.9 µM), for the others: at the top dose activity, positive = growth rescue, actives largely listed as activators; 330,000 compounds, 0.19% hits; AID 485353; S. cerevisiae expressing SARS-CoV PLpro, growth rescue; calls by dose curve; note: potency is the fitted concentration of half-maximal effect; 0% is about no effect; nearly all actives have a fitted effect of over 55% in size
An asterisk follows results filed as active; i = inactive; u = inconclusive; x = no result shown; [ ] = remark or other dose. Unless noted, calls come from the whole dose curve; as a rule, active = well fitted curve in the direction sought with a large enough effect; inconclusive = small, poorly fitted or top-dose-only effect, or another doubt; inactive = no such curve, though single readings can be large; an effect the other way counts as inactive or inconclusive.

SMILES	Pf growth 96h	Sm TGR block	Pf growth 48h	HCMV inh	HCV inh	SARS PLpro yeast
Cc1ccc(CSCC(=O)Nc2ccccc2C(=O)O)cc1	2.1µM*	8%	44%	-79*	12%	3%
COc1ccc(C)cc1NC(=O)c1ccccc1NS(=O)(=O)c1ccc(Cl)s1	u	x	u	-61*	u	-5%
COc1cc(C(=O)c2c(C)c(CCC#N)n3ccccc23)cc(OC)c1OC	-19%	-25%	9.3µM*	u	-2%	-2%
Cc1ccc(-n2c(SCC(=O)NCCN3C(=O)CSC3=O)nnc2-c2ccccc2F)cc1	15µM*	-11%	-12%	u	-1%	5%
CC(C)Cn1cc(C(=O)NCC2CCCO2)c2c3ccccc3n(C)c2c1=O (stereo not given)	-41%	-23%	13µM*	28	-14%	-13%
CCCN(CC1CC1)C(=O)CSc1ncnc2sc(C)c(C)c12	-29%	-5%	x	-83*	u	2%
O=C(N/N=C/c1ccc(Br)s1)c1cccc([N+](=O)[O-])c1	4.1µM*	2%	2.9µM*	-14	-6%	-16%
COc1ccc(NC(=O)c2ccc(S(=O)(=O)N3CCOCC3)cc2)c(OC)c1	4.7µM*	3%	-4%	-17	1%	7%
CCCCNc1nc(-c2ccccc2)nc(-n2ccnc2)n1	0%	1%	x	-16	3.5µM*	4%
O=C(NCc1ccccc1)Nc1cccn(Cc2ccccc2F)c1=O	-8%	-13%	30%	-28	-19%	4%
CC(C)c1ccc(Cc2cn3cc(-c4cc5ccccc5oc4=O)nc3s2)cc1	x	-3%	x	-78*	x	x
CCOC(=O)CN(C(=O)CSc1nnc(COc2ccc(OC)cc2)n1C)c1ccccc1	12µM*	-26%	u	-18	21%	4%
COc1ccc(Cl)cc1NC(=O)CN1CCC(n2nnc3cc(C)ccc32)CC1	8%	-10%	u	u	5µM*	-6%
O=c1c2ccccc2nc(SCc2nc3ccccc3s2)n1Cc1ccco1	-20%	-10%	9%	-14	u	-6%
COc1cccc(/C=C2\NC(=O)NC2=O)c1O	0.93µM*	2%	76%	45	11%	0%
CCOc1cc(NC(=S)Nc2ccccc2OC)c(OCC)cc1NC(=O)c1ccccc1C	u	8%	u	-3	u	-3%
COc1ccc(C2Nc3ccccc3C(=O)N2Cc2ccccc2)cc1COc1ccccn1 (stereo not given)	u	-8%	u	-1	-2%	7%
O=C1NC2(CCCCC2)C(=O)N1/N=C/c1ccc(O)cc1O	u	0%	x	3	3%	4%
COC(=O)CCc1nc2ccccc2nc1OC	27%	6%	9%	-5	2%	-1%
Cc1cccc(-n2c(-c3ccco3)nc3c(cnn3-c3ccc(F)cc3)c2=O)c1	x	3%	x	-65*	x	x
COc1ccc(C(=O)NCC(c2ccco2)S(=O)(=O)c2cccs2)cc1 (stereo not given)	x	8.9µM*	x	12	x	x
O=[N+]([O-])c1nn(-c2ccccc2)n(O)c1=NCc1ccc2c(c1)OCO2	u	11%	-24%	87	-16%	1%
Cc1ccc(C(=O)Nc2ccc3nc(C)sc3c2)s1	x	-18%	57%	88	-25%	-16%
CC(=O)NC(c1ccccc1)c1nc(-c2cccs2)cs1 (stereo not given)	x	x	x	10	x	x
COC(=O)c1sc(N)c(C(=O)OC)c1CSc1nc2sc3c(c2c(=O)n1C)CCC3	1.7µM*	-9%	u	-8	-22%	4%
SMILES	Pf growth 96h	Sm TGR block	Pf growth 48h	HCMV inh	HCV inh	SARS PLpro yeast
CCN(CCNC(=O)CS(=O)(=O)Cc1nc(-c2cccc(OC)c2)oc1C)c1ccccc1	u	-28%	-17%	-3	22µM*	-17%
O=C(NCc1ccco1)/C(=C/C=C\c1ccccc1)NC(=O)c1ccc(Br)o1	20%	0%	u	-69*	-13%	4%
CCn1c(SCC(=O)c2cc(C)ccc2C)nc2cc(S(=O)(=O)N3CCOCC3)ccc21	7.4µM*	-9%	u	-63*	u	16%
CC(/C=C/c1ccco1)=N/NC(=O)Cc1cccs1	12%	25µM*	20%	-21	-3%	u
COc1ccc(C2c3ccsc3CCN2C(=O)NC(C)(C)C)cc1 (stereo not given)	u	-2%	-9%	-39	22µM*	1%
CCn1cc(C(=S)N2CCC(C(N)=O)CC2)c2ccccc21	0%	12%	-5%[5.75 µM]	22	-14%	0%
CO/N=C(/C(=O)N[C@@H]1C(=O)N2C(C(=O)O)=CCS[C@H]12)c1csc(N)n1	-13%	x	-21%	x	x	x
COc1ccc(OC)c(C2(O)CSC(=Nc3cccnc3)N2Cc2ccco2)c1 (stereo not given)	4.7µM*	-13%	12µM*	35	u	-4%
Cc1ccc(CNC(=O)CN2C(=O)C3(OCCCO3)c3ccccc32)cc1	10µM*	0%	-4%	-1	-15%	0%
O=C(CN1C(=O)CSc2ccc(S(=O)(=O)N3CCCCCC3)cc21)NCCc1ccccc1	x	x	x	3	u	x
COc1c(C(CC(C)C)OC(C)=O)ccc2c1C(=O)OCc1cc(C)cc(O)c1O2 (stereo not given)	108%	-26%	8.3µM*	-19	2.5µM*	-11%
Cc1cc(C)cc(NC(=O)C2CCCN(c3nnc(C)c4c(C)n(-c5ccccc5)nc34)C2)c1 (stereo not given)	x	0%	x	-24	x	x
CCCc1nc(Cl)c(C#N)c2c1CCCC2	19%	25µM*	24%	-38	u	12%
Cc1ccc(-c2nc(CS(=O)(=O)CC(=O)NC3CCCCCC3)c(C)o2)cc1	-3%	25µM*	10%	-15	11%	20%
CN(C1CCCCC1)S(=O)(=O)c1cccc(C(=O)Nc2ccccn2)c1	u	1%	u	2	u	-11%
COc1cccc(OCc2cc(C(=O)N3CCNC(=O)C3Cc3ccccc3)no2)c1 (stereo not given)	14%	-17%	u	55	-8%	-2%
Cc1ccc(C(O)c2ncc(-c3ccc(Cl)cc3)[nH]2)cc1 (stereo not given)	x	x	x	35	x	x
O=[N+]([O-])c1ccc(S(=O)(=O)N/N=C/c2ccco2)cc1	-5%	-15%	5%	19	16%	3%
CN(C)S(=O)(=O)c1ccc(C(=O)NN2C(=O)NC3(CCCCC3)C2=O)cc1	22%	-18%	u	-4	11%	5%
ON=C(CCc1ccccc1)c1ccccc1	x	x	x	82	14%	x
